Experiment [1] in a line: binders of probe aFSTL3 on microarray, primary screen, stem cell growth factor project, biochemical, small-molecule microarray, fluorescence 635/667 (AID 1064).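 Further: measures binding of the biotinylated anti-FSTL3 antibody to printed compounds.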 The note with it: higher = more signal.
Experiment [2] is described as follows: binders from COS7 lysate, DM2A8 probe, primary screen, torsin A project, cell lysate, small-molecule microarray, fluorescence 635/667 (AID 1065). The note with it: higher = more signal, COS7 lysate expressing mutant human TOR1A.
Experiment [3] can be described thus: binders of probe aFGF2 on microarray, primary screen, stem cell growth factor project, biochemical, small-molecule microarray, fluorescence 635/667 (AID 1067).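 Further: measures binding of biotinylated aFGF2 protein to printed compounds on slides; z-score merges feature fluorescence and signal-to-noise across triplicate slides.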 The note with it: higher = more signal.
Experiment [4] is described as follows: binders of probe aFGF10 on microarray, primary screen, stem cell growth factor project, biochemical, small-molecule microarray, fluorescence 635/667 (AID 1071).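 Further: score merges 667 nm spot intensity and signal to noise from triplicate slides.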 Particulars: higher = more signal.
Experiment [5] deals with Neurogenic locus notch homolog protein 2 (Homo sapiens) (UniProt Q04721). The experiment can be described thus: Notch2 binders on small-molecule microarrays, primary screen, biochemical, small-molecule microarray, 635 nm fluorescence, stem cell growth factors (AID 1073). Particulars: Notch2 binding, higher = more signal.
Sequence of Neurogenic locus notch homolog protein 2 (Homo sapiens) (Q04721 whole entry, looked up, canonical isoform): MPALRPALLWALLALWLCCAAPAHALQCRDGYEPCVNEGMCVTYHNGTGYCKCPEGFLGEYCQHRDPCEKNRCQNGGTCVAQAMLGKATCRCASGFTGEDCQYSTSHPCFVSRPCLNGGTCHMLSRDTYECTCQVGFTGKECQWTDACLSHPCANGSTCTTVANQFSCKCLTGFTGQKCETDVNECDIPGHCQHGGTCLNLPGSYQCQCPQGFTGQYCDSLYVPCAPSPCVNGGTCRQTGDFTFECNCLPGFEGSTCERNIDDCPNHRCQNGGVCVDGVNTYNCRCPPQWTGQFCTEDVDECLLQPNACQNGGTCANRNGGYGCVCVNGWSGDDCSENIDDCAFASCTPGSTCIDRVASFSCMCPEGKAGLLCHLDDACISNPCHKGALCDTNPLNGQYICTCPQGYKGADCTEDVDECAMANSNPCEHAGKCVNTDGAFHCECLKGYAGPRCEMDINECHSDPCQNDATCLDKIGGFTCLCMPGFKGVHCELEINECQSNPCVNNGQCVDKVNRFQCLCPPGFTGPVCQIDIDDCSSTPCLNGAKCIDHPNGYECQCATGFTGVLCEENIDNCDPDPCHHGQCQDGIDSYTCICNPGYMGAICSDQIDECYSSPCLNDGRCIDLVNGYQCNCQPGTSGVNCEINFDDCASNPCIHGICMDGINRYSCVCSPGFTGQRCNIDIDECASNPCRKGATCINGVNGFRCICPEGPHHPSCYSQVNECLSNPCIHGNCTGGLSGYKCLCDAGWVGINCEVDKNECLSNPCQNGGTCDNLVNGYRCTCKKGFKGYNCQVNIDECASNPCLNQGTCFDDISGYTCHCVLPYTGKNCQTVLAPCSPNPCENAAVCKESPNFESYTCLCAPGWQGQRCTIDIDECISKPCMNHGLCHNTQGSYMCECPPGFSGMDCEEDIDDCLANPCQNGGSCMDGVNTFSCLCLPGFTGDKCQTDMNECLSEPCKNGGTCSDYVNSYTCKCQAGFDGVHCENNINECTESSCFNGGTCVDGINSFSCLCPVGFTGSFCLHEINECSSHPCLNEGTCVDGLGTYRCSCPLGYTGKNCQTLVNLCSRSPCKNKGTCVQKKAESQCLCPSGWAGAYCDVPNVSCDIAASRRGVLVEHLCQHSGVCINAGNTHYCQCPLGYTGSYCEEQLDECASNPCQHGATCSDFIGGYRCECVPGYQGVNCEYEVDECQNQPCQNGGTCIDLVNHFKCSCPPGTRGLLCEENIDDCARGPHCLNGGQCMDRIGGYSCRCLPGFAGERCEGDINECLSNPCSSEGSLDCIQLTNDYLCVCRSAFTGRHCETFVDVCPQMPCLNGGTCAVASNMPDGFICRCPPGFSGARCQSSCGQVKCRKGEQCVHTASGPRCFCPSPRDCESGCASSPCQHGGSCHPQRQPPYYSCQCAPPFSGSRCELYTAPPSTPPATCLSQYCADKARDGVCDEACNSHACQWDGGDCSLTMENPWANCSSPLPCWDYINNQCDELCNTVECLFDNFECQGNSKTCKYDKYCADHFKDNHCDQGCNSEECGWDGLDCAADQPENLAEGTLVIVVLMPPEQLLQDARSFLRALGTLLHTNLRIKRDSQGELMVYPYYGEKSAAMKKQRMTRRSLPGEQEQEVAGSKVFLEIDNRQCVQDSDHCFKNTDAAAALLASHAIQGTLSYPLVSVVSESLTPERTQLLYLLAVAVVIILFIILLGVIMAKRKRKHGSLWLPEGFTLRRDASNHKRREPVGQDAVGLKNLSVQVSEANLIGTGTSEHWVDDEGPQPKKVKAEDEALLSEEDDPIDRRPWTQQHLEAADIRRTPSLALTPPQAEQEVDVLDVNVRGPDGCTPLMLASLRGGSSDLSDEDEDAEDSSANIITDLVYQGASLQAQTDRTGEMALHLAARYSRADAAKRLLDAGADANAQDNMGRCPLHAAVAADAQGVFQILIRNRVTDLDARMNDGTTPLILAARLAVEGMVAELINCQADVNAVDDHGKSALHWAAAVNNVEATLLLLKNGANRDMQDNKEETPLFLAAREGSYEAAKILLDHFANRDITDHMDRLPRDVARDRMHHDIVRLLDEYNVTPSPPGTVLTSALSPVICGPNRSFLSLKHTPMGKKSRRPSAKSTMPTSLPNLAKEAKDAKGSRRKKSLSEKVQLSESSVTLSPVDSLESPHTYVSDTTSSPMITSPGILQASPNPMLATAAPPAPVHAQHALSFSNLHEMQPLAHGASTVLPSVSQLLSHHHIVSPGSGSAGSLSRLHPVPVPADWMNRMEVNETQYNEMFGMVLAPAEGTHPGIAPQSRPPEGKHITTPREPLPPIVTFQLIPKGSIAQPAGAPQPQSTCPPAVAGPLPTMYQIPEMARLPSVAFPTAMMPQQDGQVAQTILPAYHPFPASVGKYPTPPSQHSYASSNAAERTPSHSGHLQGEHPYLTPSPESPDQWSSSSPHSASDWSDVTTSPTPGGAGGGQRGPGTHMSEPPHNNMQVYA
Experiment [6] concerns the target Pro-neuregulin-1, membrane-bound isoform (Homo sapiens) (UniProt Q02297). The experiment can be described thus: NRG1 binders on small-molecule microarrays, primary screen, psychiatric disease protein project, biochemical, small-molecule microarray, fluorescence 635/667 (AID 1075).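 Further: score combines 667 nm spot fluorescence with signal to noise.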 Particulars: NRG1 binding, 635 nm fluorescence, higher = more signal.
The test system of experiment [7] is Neuregulin-1 EGF-like domain. Description: binders of neuregulin-1 EGF-like domain, primary screen, biochemical, small-molecule microarray, 635 nm fluorescence (AID 1081).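 Further: binding of the protein to compounds printed on small-molecule microarray slides.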 Particulars: small-molecule microarray binding, higher = more signal.
Experiment [8] in a line: FRG1 promoter luciferase signal modulators, primary screen, FRG1 inhibition for FSHD, cell-based, C2C12 myotubes, firefly/Renilla luciferase, luminescence (AID 1084). The note with it: higher = more signal, called active from +8 up or from −8 down.
Experiment [9] can be described thus: binders of probe aFST on microarray, primary screen, stem cell growth factor project, biochemical, small-molecule microarray, fluorescence 635/667 (AID 1086).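 Further: score merges 667 nm fluorescence with signal-to-noise of each printed compound spot.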 Particulars: higher = more signal.
Experiment [10] can be described thus: binders of probe aHhip on microarray, primary screen, stem cell growth factor project, biochemical, small-molecule microarray, fluorescence 635/667 (AID 1087).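 Further: score merges spot fluorescence at 667nm with spot signal to noise ratio.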 The note with it: higher = more signal.
Experiment [11] deals with PRMT1 (protein arginine N-methyltransferase 1). The experiment can be described thus: PRMT1 binders on small-molecule microarrays, primary screen, biochemical, small-molecule microarray, 635 nm fluorescence (AID 1088).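 Further: binding of Prmt1 protein to compounds spotted on small-molecule microarray slides.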 The note with it: small-molecule microarray binding, higher = more signal.
Experiment [12] is described as follows: yeast growth modulation, basal conditions, primary screen, YJM789 clinical isolate, OD600, 24 h (AID 1089).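 Further: growth of clinical yeast isolate S. cerevisiae YJM 789 seeded 1000 cells per well; test concentration not given here.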 Particulars: S. cerevisiae YJM789 growth, higher = more signal, called active from +8 up or from −8 down.
Experiment [13] in a line: fission yeast growth modulation, primary screen, strain 972, OD600, 24 h, no modulator (AID 1090).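 Further: basal condition with compound alone and no growth modifier present; test concentration not given here.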 The note with it: S. pombe 972 growth, higher = more signal, called active from +8 up or from −8 down.
A short description of experiment [14]: S. cerevisiae growth modulation with rapamycin, primary screen, strain BY4716, OD600, 96 h (AID 1091). Further: test concentration not given here. Particulars: higher = more signal, called active from +8 up or from −8 down.
The target of experiment [15] is Torsin-1A-interacting protein 2 (Homo sapiens) (UniProt Q8NFQ8). The experiment can be described thus: LULL1 binders on small-molecule microarray, primary screen, cell lysate, human LULL1 lysate, 635/667 nm fluorescence (AID 1092).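 Further: score merges per-feature 667 nm fluorescence with signal-to-noise.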 Particulars: hLULL1 lysate binding, 635 nm fluorescence, higher = more signal.
Sequence of Torsin-1A-interacting protein 2 (Homo sapiens) (Q8NFQ8 whole entry, looked up): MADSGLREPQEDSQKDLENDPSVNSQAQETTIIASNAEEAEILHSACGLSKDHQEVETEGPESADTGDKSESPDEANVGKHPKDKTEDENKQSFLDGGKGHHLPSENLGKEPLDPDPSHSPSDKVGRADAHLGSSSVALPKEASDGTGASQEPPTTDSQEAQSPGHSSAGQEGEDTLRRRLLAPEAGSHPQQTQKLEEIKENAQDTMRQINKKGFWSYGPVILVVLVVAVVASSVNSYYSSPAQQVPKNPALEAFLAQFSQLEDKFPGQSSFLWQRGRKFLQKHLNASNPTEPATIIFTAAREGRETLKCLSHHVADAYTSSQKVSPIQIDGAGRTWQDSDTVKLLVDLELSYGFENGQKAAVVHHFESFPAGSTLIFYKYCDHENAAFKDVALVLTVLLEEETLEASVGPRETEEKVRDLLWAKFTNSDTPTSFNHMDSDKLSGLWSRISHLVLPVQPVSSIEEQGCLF
A short description of experiment [16]: E. coli growth modulation, two-sided OD650, primary screen, E. coli filamentation project, strain DRC41, 24 h (AID 1093).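 Further: MC1000 strain lacking acrAB efflux and sulA so SOS filamentation is blocked; test concentration not given here.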 The note with it: OD650, 24 h, higher = more signal, called active from +8 up or from −8 down.
The nature of experiment [17]: small-molecule microarray binders of probe aLefty2, primary screen, biochemical, biotinylated probe, 635/667 nm fluorescence (AID 1094).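 Further: score merges spot fluorescence near 667 nm with spot signal-to-noise ratio.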 Particulars: higher = more signal.
The subject of experiment [18] is Noggin (protein binding on small-molecule microarray). Description: Noggin binders on small-molecule microarray, primary screen, biochemical, 635/667 nm fluorescence (AID 1095).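 Further: score merges 667 nm feature fluorescence with signal to noise over triplicate slides.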 Particulars: 635 nm fluorescence, higher = more signal.
Experiment [19] addresses Neurogenic locus notch homolog protein 3 (Homo sapiens) (UniProt Q9UM47). Description: NOTCH3 binders on small-molecule microarray, primary screen, biochemical, 635/667 nm fluorescence (AID 1096). Particulars: NOTCH3 binding, 635 nm fluorescence, higher = more signal.
Experiment [20] in a line: small-molecule microarray binders of probe aEGFR, primary screen, biochemical, biotinylated probe, 635/667 nm fluorescence (AID 1097).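 Further: probe is a biotinylated anti-EGFR antibody binding compounds printed on slides; score combines fluorescence near 667 nm and signal to noise of each spot.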 Particulars: higher = more signal.

Calls of active or inactive are those of the source.

Sequence of Pro-neuregulin-1, membrane-bound isoform (Homo sapiens) (Q02297 whole entry, looked up, the tested form may be a part, canonical isoform): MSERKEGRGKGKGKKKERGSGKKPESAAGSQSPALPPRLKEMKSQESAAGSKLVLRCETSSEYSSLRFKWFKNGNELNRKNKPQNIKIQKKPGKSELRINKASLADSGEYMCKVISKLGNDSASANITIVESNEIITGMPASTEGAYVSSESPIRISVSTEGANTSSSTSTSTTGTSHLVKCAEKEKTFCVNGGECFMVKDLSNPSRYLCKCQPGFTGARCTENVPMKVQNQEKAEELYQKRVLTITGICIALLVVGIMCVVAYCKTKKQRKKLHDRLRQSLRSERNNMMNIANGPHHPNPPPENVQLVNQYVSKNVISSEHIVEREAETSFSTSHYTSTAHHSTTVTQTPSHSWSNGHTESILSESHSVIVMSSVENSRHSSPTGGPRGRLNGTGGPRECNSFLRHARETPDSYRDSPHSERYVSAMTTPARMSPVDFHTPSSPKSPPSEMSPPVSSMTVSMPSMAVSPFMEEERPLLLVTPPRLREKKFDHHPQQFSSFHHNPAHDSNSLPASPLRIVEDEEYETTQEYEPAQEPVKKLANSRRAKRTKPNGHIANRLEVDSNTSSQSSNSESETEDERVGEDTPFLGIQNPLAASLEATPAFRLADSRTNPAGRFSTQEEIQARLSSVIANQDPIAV

Regarding `COc1cc2c(cc1OC)CN(C(=O)[C@@H]1[C@H]3C(=O)O[C@H](c4ccccc4)[C@H](c4ccccc4)N3[C@H](c3ccc(O)cc3)[C@@]13C(=O)Nc1ccc(C#CCNC(N)=O)cc13)CC2`, the composite z-score in [1] was -0.133; in experiment [2], -0.121; in [3] it was -0.0616; in experiment [4], 0.411; in experiment [5], 0.578; in [6], 0.559. The composite z-score in experiment [7] was 0.544; in [9], 0.75; in [10], -0.0994; in [11], 0.666; in experiment [15] it was 1.22; in experiment [17] it was 0.0835. In addition, the composite z-score is 1.03 in experiment [18], 0.802 in experiment [19] and -0.0455 in experiment [20]. For the same compound, the z-score in [8] was 0.238 (inactive); in experiment [12], 1.1 (inactive); in experiment [13], 1.27 (inactive); in [14], 1.48 (inactive); in experiment [16], 0.364 (inactive).

Turning to `COc1ccc([Si](C)(C)[C@@H]2[C@@H](CC(=O)N3Cc4ccccc4C[C@H]3CO)O[C@]3(C(=O)N(Cc4cccc(N5CCCCC5=O)c4)c4ccccc43)[C@H]2C)cc1`, the composite z-score is -0.429 in experiment [1]; 0.569 in experiment [2]; 0.0207 in [3]; 0.494 in [4]; 0.523 in experiment [5]; 0.69 in [6]. Moreover, the composite z-score in experiment [7] is 0.899; in [9], 0.272; in experiment [10], -0.0994; in experiment [11], 1.55; in [15], 1.79; in experiment [17] it was -0.0878. For the same compound, the values for the composite z-score in [18], in [19] and in experiment [20] were 1.41, 1.07 and -0.0356, respectively. In addition, the z-score in experiment [8] was -2.18 (inactive); in experiment [12], 0.318 (inactive); in experiment [13], 1.41 (inactive); in experiment [14], 2.4 (inactive); in experiment [16] it was 0.73 (inactive).

Take `CC(C)NC(=O)[C@@]1(Cc2ccccc2I)c2ccccc2C(=O)N(Cc2ccccc2C(F)(F)F)[C@H]1c1ccc(CO)cc1`: the composite z-score in experiment [1] was 0.695; in experiment [2], 0.44; in experiment [3] it was -0.0316; in experiment [4] it was -0.0029; in experiment [5], 0.234; in [6], 1.71. Besides, the composite z-score came out at 1.21 in experiment [7]; 0.0674 in experiment [9]; 0.533 in experiment [10]; 1.53 in [11]; 2.84 in experiment [15]; 0.158 in [17]. Besides, the composite z-score in [18] is 0.461; in [19], 0.662; in experiment [20], -0.0304. Moreover, the z-score in experiment [8] is -2.61 (inactive); in experiment [12], -0.442 (inactive); in experiment [13], -1.48 (inactive); in experiment [14], -0.918 (inactive); in experiment [16], 0.125 (inactive).

As to `C=CCN1C(=O)[C@@]2(O[C@@H](CCO)[C@H]([Si](C)(C)c3ccc(OC)cc3)[C@H]2C)c2cc(NC(=O)[C@H](C)O)ccc21`, the composite z-score is -0.0083 in experiment [1]; 0.558 in [2]; -0.0243 in experiment [3]; 1.03 in experiment [4]; 0.503 in experiment [5]; 0.915 in experiment [6]. In addition, the composite z-score in experiment [7] is 1.1; in experiment [9], 0.005; in experiment [10] it was -0.169; in experiment [11] it was 1.54; in experiment [15], 3.15; in experiment [17], -0.0622. The composite z-score is 0.959 in [18], 0.759 in [19] and -0.0485 in experiment [20]. The z-score in [8] is -0.737 (inactive); in experiment [12], 0.988 (inactive); in experiment [13], -1.64 (inactive); in experiment [14], -0.0361 (inactive); in [16] it was 0.571 (inactive).

`[N-]=[N+]=NCc1ccccc1C[C@]1(C(=O)NCCN2CCOCC2)N=C(c2ccc(OCCCO)cc2)O[C@H]1c1ccccc1`: the composite z-score is 0.081 in experiment [1]; 0.205 in [2]; -0.0085 in experiment [3]; 0.713 in experiment [4]; 0.0617 in experiment [5]; 1.32 in [6]. The composite z-score in experiment [7] is 1.26; in experiment [9], 0.632; in experiment [10], -0.0296; in [11] it was 1.54; in [15], 3.22; in experiment [17] it was -0.0519. Besides, the composite z-score in experiment [18] is 1.88; in experiment [19] it was 0.626; in experiment [20], -0.0382. In addition, the z-score is -0.849 (inactive) in experiment [8]; -2.01 (inactive) in experiment [12]; -0.85 (inactive) in experiment [13]; -2.06 (inactive) in [14]; 0.677 (inactive) in experiment [16].

The record behind these values is PubChem BioAssay.
